LAP4 TOR yeast: modulators of LAP4-GFP expression in yeast, primary screen, S. cerevisiae, multiplex flow cytometry, MLPCN library. 3 h; median GFP as percent of DMSO wells. GFP response vs DMSO, % at 10 µM. actives 0.34% (n = 320,000);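 active = GFP response vs DMSO above a set limit, about the screen mean plus 3 SD, cut at about 150% in these data; inconclusive = under 70 cell events counted for the yeast strain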
AGP1 TOR yeast: modulators of AGP1-GFP expression in yeast TOR pathway, primary screen, cell-based, multiplex flow cytometry, S. cerevisiae, MLPCN library | 3 h; GFP as percent of DMSO wells | GFP response vs DMSO, % at 10 µM | actives 0.02% (n = 320,000) | AID 2066, 2009;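 active = GFP response relative to DMSO above a set limit, near screen average plus 3 SD, cut at about 150% in these data; inconclusive = fewer than 70 cells counted for the yeast strain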;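 also: median GFP channel fluorescence of the gated AGP1 strain per well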
MEP2 TOR yeast: modulators of MEP2-GFP levels in yeast, primary screen, S. cerevisiae, multiplex flow cytometry, MLPCN library | S. cerevisiae MEP2-GFP strain, 3 h; 100% = DMSO control level | GFP response vs DMSO, % at 10 µM | actives 0.51% (n = 330,000);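 active = GFP response versus DMSO above a set limit, roughly screen mean plus 3 SD, cut at about 180% in these data; inconclusive = fewer than 70 cells counted for a yeast strain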;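 also: median GFP fluorescence of the barcode-gated MEP2-GFP cells per well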
RPL19A TOR yeast: RPL19A-GFP expression modulators in yeast, primary screen, cell-based, S. cerevisiae, multiplex flow cytometry, MLPCN; S. cerevisiae RPL19A-GFP strain, 3 h; active compounds read low; percent response vs DMSO, % at 10 µM; actives 0.3% (n = 330,000);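 active = percent response vs DMSO below 50%; inconclusive = fewer than 70 events counted for the yeast strain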;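 also: median channel GFP fluorescence of the barcoded RPL19A-GFP strain; lower means less RPL19A-GFP as with rapamycin TOR inhibition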
CIT2-GFP yeast: modulators of CIT2-GFP expression in yeast, primary screen, S. cerevisiae, GFP fusion, multiplex flow cytometry, MLPCN library | AID 2029, 2009 | S. cerevisiae CIT2-GFP strain, 3 h; 100 means same as DMSO wells | GFP response vs DMSO, % at 10 µM | actives 0.065% (n = 320,000);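 active = GFP response relative to DMSO above a set limit, near the screen mean plus 3 SD, cut at about 150% in these data; inconclusive = Fewer than 70 cells measured for a yeast strain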;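 also: ratio of well median GFP fluorescence to mean of DMSO wells on the plate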
Myeloid diff 2: induction of myeloid progenitor differentiation, primary screen, cell-based, flow cytometry, MLPCN library | ER-HoxA9 myeloid progenitors, lysozyme-GFP differentiation | calls only at 10 µM | actives 1% (n = 360,000) | AID 624256, 2012;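 active = normalized GFP-positive differentiation at or above the plate's own cutoff, the solvent-only control mean plus 3 SD; inconclusive = no clear call, values can overlap the other calls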;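 also: cells exposed to compound for four days before flow analysis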
Each line names hits and unclear results; the compound was inactive in the other large screens; [ ] = another dose, or the depositor's remark. In the library only some 1.8% were active in any assay of this set; here they are far more common.

CCC(=O)N1CCc2cc(Br)cc(S(=O)(=O)N3CCCC(C(=O)NC(C)(C)C)C3)c21 (configuration not stated)	MEP2 TOR yeast 326[may fluoresce violet], CIT2-GFP yeast inconclusive
Nc1nnc(COc2ccc(Br)cc2Br)s1	none
Nc1nc(N)c2cc([N+](=O)[O-])ccc2n1	none (no result: LAP4 TOR yeast, AGP1 TOR yeast, MEP2 TOR yeast, RPL19A TOR yeast, CIT2-GFP yeast)
COc1ccc(Nc2c(-c3ccco3)nc3ccc(C)cn23)cc1	Myeloid diff 2 active
Clc1ccc(-n2nnnc2Sc2ncnc3sccc23)cc1	LAP4 TOR yeast 151
CCCOc1ccc(N)cc1N	Myeloid diff 2 active
Cc1sc2nc(CSc3nnnn3-c3ccc(Cl)cc3)[nH]c(=O)c2c1C	Myeloid diff 2 active
O=C(NCCN1CCOCC1)c1cnn2c1NC(c1cccs1)CC2C(F)(F)F (configuration not stated)	none
N=c1c(C(=O)NCC2CCCO2)cc2c(=O)n3ccccc3nc2n1C1CCCCC1 (configuration not stated)	RPL19A TOR yeast 45
COc1ccccc1CNC(=O)CNC(=O)[C@@H]1Cc2ccccc2CN1	RPL19A TOR yeast 31[may fluoresce violet], CIT2-GFP yeast inconclusive
COc1ccccc1N1CCN(C(=O)CSc2ccc3c(C)cc(C)nc3n2)CC1	LAP4 TOR yeast inconclusive, AGP1 TOR yeast inconclusive, MEP2 TOR yeast inconclusive, RPL19A TOR yeast 13[may fluoresce violet], CIT2-GFP yeast inconclusive
CCOc1nc(C)nc(NC(=O)NS(=O)(=O)c2ccccc2Cl)n1	none (no result: CIT2-GFP yeast)
O=C(COC(=O)/C=C/c1cccs1)Nc1ccccc1Cl	none
O=C(c1ccc(Cl)s1)N1CCCC1	Myeloid diff 2 active (no result: CIT2-GFP yeast)
COc1ccc(C(=O)N/N=C/c2c[nH]c3ccccc23)cc1	LAP4 TOR yeast inconclusive, AGP1 TOR yeast inconclusive, MEP2 TOR yeast 247.1[may fluoresce violet], RPL19A TOR yeast 16.8[may fluoresce violet], CIT2-GFP yeast inconclusive
COC(=O)[C@H]1[C@@H](C)N(Cc2ccccc2)C(=O)N[C@H]1c1cccc(C(F)(F)F)c1	Myeloid diff 2 active
COc1ccc(/C=N/NC(=O)CCC(=O)Nc2ccc(Br)cc2)c(OC)c1	AGP1 TOR yeast inconclusive, MEP2 TOR yeast 830[may fluoresce violet], RPL19A TOR yeast 43[may fluoresce violet], CIT2-GFP yeast inconclusive
O=C(Cc1ccc(F)cc1)N1CCN(c2ccc([N+](=O)[O-])cc2)CC1	Myeloid diff 2 active
O=C(COC(=O)c1cccnc1Cl)Nc1nc(-c2ccccc2)cs1	none
CC[C@@H](C)[C@H](CN[C@H](CNC)C(C)C)NC[C@@H](C)c1ccc(CC(C)C)cc1	Myeloid diff 2 active
COc1ccc(NC(=O)COC(=O)C(CC(C)C)N2C(=O)C3CC=CCC3C2=O)cc1Cl (configuration not stated)	none
CCC(C(=O)OC(C)C(=O)Nc1ccc(Cl)cn1)c1ccccc1 (configuration not stated)	none
CC(=O)N1CCN(c2ccc(Nc3ncnc4c3oc3ccccc34)cc2)CC1	MEP2 TOR yeast 427.3[may fluoresce violet], RPL19A TOR yeast 22.1[may fluoresce violet], CIT2-GFP yeast inconclusive (no result: AGP1 TOR yeast)
O=C(NCc1ccccc1)c1cccc(COc2ccccc2Cl)c1	none
CCOc1ccccc1NC(=O)NCc1cccnc1	AGP1 TOR yeast inconclusive, MEP2 TOR yeast 271[may fluoresce violet], RPL19A TOR yeast 18[may fluoresce violet], CIT2-GFP yeast inconclusive
O=C(Nc1nc(-c2cccs2)cs1)c1cccc(S(=O)(=O)N2CCCCCC2)c1	Myeloid diff 2 active
Cc1nn(-c2ccccc2)c(N2CCCC2)c1/C=N/NC(=O)c1cccc(S(=O)(=O)Nc2ccc(Cl)cc2)c1	Myeloid diff 2 active
CC(=O)Nc1ccc(NC(=O)C(C)Oc2ccc(Cl)cc2Cl)cc1 (configuration not stated)	none
COc1ccc(-n2nc(C(=O)NCC(=O)O)c3ccccc3c2=O)cc1	none
O=C1CNC(=S)N1Cc1ccc(F)cc1	AGP1 TOR yeast inconclusive, MEP2 TOR yeast 359[may fluoresce violet], RPL19A TOR yeast 45[may fluoresce violet], CIT2-GFP yeast inconclusive
COCCN(Cc1cn(C)nc1-c1ccccc1F)C(C)C	none (no result: AGP1 TOR yeast)
CCCCNC(=O)c1cc2c(=O)n3cccc(C)c3nc2n(Cc2ccccc2)c1=N	Myeloid diff 2 active

Screening data: PubChem, NMMLSC
